# From PubChem BioAssay AID2330 (Broad Institute, 2010)
# In all, about 37,000 compounds went through this assay and about 2,800 (7.6%) were called active. Roughly 1% stayed inconclusive and do not appear here. Cut-off read from the data, not from the text of the source: active = inhibition above about 80%; inconclusive = no clear call, values can overlap the other calls; inactive = below that. For the sample, actives were picked, then their nearest neighbours and some compounds at random.
# Assay: NOMO-1 AML cell viability reduction, primary screen, STK33 inhibitor project, CellTiter-Glo luminescence (AID 2330)
# Details: NOMO-1 AML viability, 72 h, stronger effect = higher value, concentration not given here
row,SMILES,inhibition
1,COC(=O)c1c(C)n(CCNc2ccc([N+](=O)[O-])cc2)c2ccc(O)cc12,32.6% (inactive)
2,COc1c2c(cc3occ(-c4ccc5c(c4)OCO5)c(=O)c13)OC(C)(C)C=C2,23.7% (inactive)
3,Cc1ccc(S(=O)(=O)N(C)C[C@H]2Oc3ccc(NS(=O)(=O)c4ccccc4)cc3CC(=O)N([C@@H](C)CO)C[C@H]2C)cc1,-0.416% (inactive)
4,Cc1noc(C)c1NC(=O)Nc1ccc2c(c1)C(=O)N([C@@H](C)CO)C[C@H](C)[C@@H](CN(C)C(=O)Nc1ccccc1)O2,-19% (inactive)
5,Cc1ccc(OCc2n[nH]c(=S)n2C2CCCCC2)c2c1CCC2,111% (active)
6,C[C@@H]1CN([C@H](C)CO)C(=O)Cc2cc(NC(=O)Nc3ccc(F)cc3)ccc2O[C@@H]1CN(C)C(=O)Nc1ccc2c(c1)OCO2,10.5% (inactive)
7,C[C@@H]1CN([C@@H](C)CO)C(=O)c2cccc(NC(=O)c3cnccn3)c2O[C@H]1CN(C)Cc1ccc(C(=O)O)cc1,-15.7% (inactive)
8,C[C@@H]1CN([C@@H](C)CO)C(=O)c2cc(NC(=O)Nc3cccc4ccccc34)ccc2O[C@H]1CN(C)Cc1ccc(Cl)c(Cl)c1,94% (active)
9,Cc1c(Cl)cccc1NC(=O)Cn1cc(C(=O)c2cccs2)c2ccccc21,88.1% (active)
10,C[C@@H]1CN([C@@H](C)CO)C(=O)c2cccc(NC(=O)NC3CCCCC3)c2O[C@@H]1CN(C)CC1CCCCC1,15.8% (inactive)
11,C[C@H]1CN([C@@H](C)CO)C(=O)c2cccc(NS(=O)(=O)c3ccccc3)c2O[C@@H]1CN(C)S(=O)(=O)c1cn(C)cn1,-9.26% (inactive)
12,CC(=O)Nc1ccc(Nc2c3c4c(cccc4[nH]c2=O)C(=O)c2ccccc2-3)cc1,115% (active)
13,COc1ccc(NC(=O)Nc2ccc3c(c2)CC(=O)N([C@H](C)CO)C[C@H](C)[C@H](CN(C)Cc2ccncc2)O3)cc1,-3.73% (inactive)
14,C[C@@H]1CN([C@H](C)CO)C(=O)Cc2cc(NC(=O)Nc3ccc4c(c3)OCO4)ccc2O[C@H]1CN(C)Cc1ccc(C(=O)O)cc1,20.5% (inactive)
15,Cc1ccc(S(=O)(=O)NCC(=O)N2CCN(c3ccccn3)CC2)cc1,-2.49% (inactive)
16,COc1ccc(S(=O)(=O)Nc2ccc3c(c2)CC(=O)N([C@@H](C)CO)C[C@@H](C)[C@@H](CN(C)Cc2ccc(C(=O)Nc4ccccc4N)cc2)O3)cc1,100% (active)
17,CCCN(Cc1cc2cccc(C)c2[nH]c1=O)S(C)(=O)=O,10.7% (inactive)
18,C[C@H]1CN([C@@H](C)CO)C(=O)c2cc(NC(=O)Cn3cnnn3)ccc2O[C@H]1CN(C)Cc1ccc(C(=O)O)cc1,30.7% (inactive)
19,COc1cc(C2c3c(cc(OC)c(O)c3OC)CC(CO[C@@H]3O[C@H](CO)[C@@H](O)[C@H](O)[C@H]3O)C2CO)cc(OC)c1O (stereo not given in full),-1.41% (inactive)
20,C[C@@H]1CN([C@H](C)CO)C(=O)c2cccc(NC(=O)Nc3cccc4ccccc34)c2O[C@@H]1CN(C)C(=O)Nc1ccc(F)cc1,97% (active)
21,O=C(O)C1CC=CCC1C(=O)Nc1ccc(C(=O)N2CCCCC2)c(Cl)c1 (stereo not given),2.77% (inactive)
22,CCOc1c(S(=O)(=O)NCc2cccnc2)ccc(Cl)c1Cl,-5.95% (inactive)
23,Cc1ccc2nc(-c3ccncc3)cc(C(=O)NCc3ccccn3)c2c1,53.9% (inactive)

row,SMILES,inhibition
1,CC(C)CC(C(=O)Nc1cccc([N+](=O)[O-])c1)N1C(=O)c2ccccc2C1=O (stereo not given),26.9% (inactive)
2,O=C(O)c1c(Br)c(Br)c(Br)c(Br)c1-c1c2ccc(=O)cc-2oc2cc(O)ccc12,21.5% (inactive)
3,C[C@H]1CN([C@@H](C)CO)C(=O)c2cccc(NC(=O)c3ccc(-c4nccs4)cc3)c2O[C@H]1CN(C)Cc1ccc(C(=O)O)cc1,23.4% (inactive)
4,C[C@@H]1CN([C@@H](C)CO)C(=O)Cc2cc(NC(=O)C3CCCCC3)ccc2O[C@@H]1CN(C)C(=O)Nc1ccc(C(F)(F)F)cc1,37.5% (inactive)
5,Cc1cc(Cl)c(S(=O)(=O)Nc2ccc3c(c2)OCCO3)cc1OCC(N)=O,20.2% (inactive)
6,Cc1ccc(S(=O)(=O)Nc2ccc3c(c2)C(=O)N([C@@H](C)CO)C[C@H](C)[C@@H](CN(C)Cc2ccc4c(c2)OCO4)O3)cc1,24.6% (inactive)
7,C[C@@H]1CN([C@H](C)CO)C(=O)Cc2cc(NC(=O)Nc3cccc4ccccc34)ccc2O[C@@H]1CN(C)Cc1ccc(C(F)(F)F)cc1,105% (active)
8,Cc1ccc(S(=O)(=O)N(C)C[C@H]2Oc3ccc(NC(=O)Cc4cn(C)c5ccccc45)cc3CC(=O)N([C@@H](C)CO)C[C@H]2C)cc1,15.7% (inactive)
9,Cc1ccc(S(=O)(=O)Nc2ccc3c(c2)C(=O)N([C@H](C)CO)C[C@H](C)[C@H](CN(C)Cc2ccc(C(=O)Nc4ccccc4N)cc2)OCCCC[C@@H](C)O3)cc1,127% (active)
10,C[C@@H]1CN([C@H](C)CO)C(=O)Cc2cc(NC(=O)Nc3ccc4c(c3)OCO4)ccc2O[C@H]1CN(C)Cc1ccc(C(F)(F)F)cc1,77% (inactive)
11,COc1ccc(NC(=O)Nc2ccc3c(c2)C(=O)N([C@H](C)CO)C[C@H](C)[C@@H](CN(C)C(=O)NC2CCCCC2)OCCCC[C@@H](C)O3)cc1,-9.45% (inactive)
12,COc1ccc(NC(=O)N(C)C[C@@H]2Oc3c(NC(=O)NC4CCCCC4)cccc3C(=O)N([C@H](C)CO)C[C@H]2C)cc1,-1.16% (inactive)
13,COc1ccc(CN(C)C[C@H]2Oc3ccc(NC(=O)Cc4ccccc4)cc3CC(=O)N([C@@H](C)CO)C[C@@H]2C)cc1,22.8% (inactive)
14,C[C@H]1CN([C@@H](C)CO)C(=O)Cc2cc(NC(=O)Cc3cn(C)c4ccccc34)ccc2O[C@H]1CN(C)Cc1ccccc1,7.92% (inactive)
15,C[C@H]1CN([C@@H](C)CO)C(=O)c2cc(NS(=O)(=O)c3ccccc3)ccc2O[C@@H]1CN(C)C(=O)NC1CCCCC1,13.9% (inactive)
16,COc1ccc(CCCOC(Cn2ccnc2)c2ccc(OC)cc2)cc1 (stereo not given),114% (active)
17,C[C@H](CO)N1C[C@H](C)[C@@H](CN(C)Cc2ccccc2)Oc2ccc(NC(=O)Nc3ccc4c(c3)OCO4)cc2C1=O,1.03% (inactive)
18,COc1ccc(C)c(Cn2c(-c3nonc3N)nc3ccccc32)c1,112% (active)
19,C[C@H](CO)N1C[C@H](C)[C@H](CN(C)Cc2ccc(C(F)(F)F)cc2)Oc2ccc(N(C)C)cc2CC1=O,14.9% (inactive)
20,CC(=O)Nc1ccc(S(=O)(=O)N2CCCC2C(=O)O)cc1 (stereo not given),27.5% (inactive)
21,CC(C)NC(=O)N(C)C[C@H]1Oc2c(NS(=O)(=O)c3cccs3)cccc2C(=O)N([C@H](C)CO)C[C@H]1C,-11.8% (inactive)
22,Cc1noc(C)c1NC(=O)Nc1ccc2c(c1)C(=O)N([C@@H](C)CO)C[C@H](C)[C@@H](CN(C)C)O2,17.2% (inactive)
